ERK EGF block = qHTS Assay for Inhibitors of the ERK Signaling Pathway using a Homogeneous Screening Assay; Stimulation with EGF | hit rate 0.41% among 130,000 | Potency, µM (doses to about 11.5 µM), usual class: inhibitors | HEK293-V1b, EGF-stimulated phospho-ERK AlphaScreen | AID 1454, 2008; active = well fitted inhibition curve with a large enough effect; note: nearly all actives have a fitted effect of over 55% in size
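Compounds are titrated over HEK293-V1b cells kept overnight in 1% FBS. After 30 min at 37C, EGF (25 nM final) triggers ERK phosphorylation for 5 min, measured by AlphaScreen in lysates.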
Large screens that a line does not name were inactive. Shown is part of a subset that was picked to be rich in hits.

N#CC(C#N)=C(Nc1ccccc1)c1ccccc1	none
CCOc1ccccc1C(=O)NCCC(=O)O	none
CC(C)[C@@H](CC(=O)N[C@@H]1CCCC[C@H]1C(=O)N[C@H](CC(=O)N[C@@H](CCC(=O)O)CC(=O)O)Cc1c[nH]c2ccccc12)NC(=O)C[C@H](CO)NC(=O)[C@@H]1CCCC[C@H]1N	none
CN1/C(=C\C=Nc2cc(S(=O)(=O)N3CCOCC3)ccc2N2CCOCC2)C(C)(C)c2ccccc21	none
N#CCCN1CCCc2cc(N=Nc3ccc(C(F)(F)F)cc3)ccc21	ERK EGF block 22µM
Nc1ccc(N=Nc2ccccc2)c(N)n1	none
CN(C)C(=O)c1ccc(-c2ccc3ncnc(NCc4cccnc4)c3c2)cc1	none
COC(=O)NC(CCc1ccccc1)C(C(=O)OC)C(=O)OC (configuration not stated)	none
CN1/C(=C/c2cc[n+](C)c3ccccc23)C=Cc2ccccc21	ERK EGF block 10µM
C/C=C\C[C@H](C)[C@H](O)[C@H]1C(=O)N[C@@H](CC)C(=O)N(C)CC(=O)N(C)[C@@H](CC(C)C)C(=O)N[C@@H](C(C)C)C(=O)N(C)[C@@H](CC(C)C)C(=O)N[C@@H](C)C(=O)N[C@@H](C)C(=O)N(C)[C@@H](CC(C)C)C(=O)N(C)[C@@H](CC(C)C)C(=O)N(C)[C@@H](C(C)C)C(=O)N1C	none
COC(=O)[C@@H]1C[C@H]1[C@@H](NS(=O)(=O)c1ccc2ccccc2c1)c1ccccc1	none
CCN1C(=C(C#N)C#N)C=Cc2cc(C)ccc21	none
CN1CCc2cc3c(cc2C(=O)Cc2ccc4c(c2C1)OCO4)OCO3	none
Cc1nn(-c2nnc(NCc3ccccc3)nn2)c(C)c1Br	ERK EGF block 22µM
c1ccc([C@@H]2CN3CCSC3=N2)cc1	none
CC[C@@H]1Cn2c(c3nc(-c4ccccc4)nc-3n(C)c2=O)N1	none
N=C(N)S/C=C\C(=O)O	none
COc1ccc(CNC(=O)Nc2cc(C)ccc2C)cc1	none
Cc1nn(C)c(Sc2ccccc2N)c1[N+](=O)[O-]	none
CCC1=C2CC[C@H]3C(=O)N(CC)C(=O)[C@H]3[C@H]2[C@@]2(Cc3ccccc3)C(=NCC3CC3)OC(=O)N2C1=O	none
O=C(/C=C\Nc1ccc2c(c1)OCO2)c1ccc2c(c1)OCO2	none
Cc1nc(NC2CCCCC2)c2nc(-c3ccccc3)n(CC3CCN(C)CC3)c2n1	none
Cc1nc2cnc(N3CCNCC3)nc2n(C2CC2)c1=O	none
NC1(C(=O)O)C[C@H](C(=O)O)[C@H](C(=O)O)C1 (some centres not stated)	none
O=C(c1csnn1)N1CCC2(CC1)CCN(c1cccc(-c3ccccc3)c1)CC2	none
CO/N=C/C=C1/N(C)c2ccccc2C1(C)C	none
COCCn1c(=O)c(-c2ccc(Cl)cc2)nc2cncnc21	none
COCCN(CCOC)c1nc(C)nc2c1nc(-c1ccccc1)n2CC1CCN(C)CC1	none
COc1c(C=O)c(=O)[nH]c2c(OC)cccc12	none
Cc1cccc(OCC(=O)N2CCN(C(=O)c3ccc([N+](=O)[O-])cc3)CC2)c1	none
COc1ncc2ncc(=O)n(CCC#N)c2n1	none
CCCCCCN1C=C/C(=C\C=C(C#N)C#N)c2ccccc21	ERK EGF block 14.1µM
O=C(N[C@@H](Cc1ccccc1)C(=O)OCc1ccccc1)c1nc[nH]c1C(=O)NC(c1ccccc1)c1ccccc1	ERK EGF block 40µM
COc1cc2cc3c4cc(OC)c(OC)cc4cc[n+]3c(C)c2cc1OC	none
CCC/C=C(\CCC)C(NS(=O)(=O)c1ccc(Cl)cc1)c1ccccc1 (configuration not stated)	none
Cc1nn(-c2ccc(F)cc2)c(Cl)c1/C=C1\C(=O)Nc2ccccc21	ERK EGF block 28.2µM
COc1ccc(C(CCN2CCCCC2)c2c(O)cc(OC)cc2OC)cc1 (configuration not stated)	none
O=C1Nc2ccc(Br)cc2/C1=C/C(=O)c1ccc2c(c1)OCO2	ERK EGF block 32µM
CC(C)[C@H](NC(=O)c1ccccc1)C(=O)OCc1nc2scc(-c3ccccc3)c2c(=O)[nH]1	ERK EGF block 35µM
CC(C)C[C@@H](CC(=O)N[C@H](CC(=O)N[C@@H]1CCCC[C@H]1C(=O)N[C@H](CC(=O)N[C@@H](CCC(=O)O)CC(=O)O)Cc1c[nH]c2ccccc12)C(C)C)NC(=O)[C@@H]1CNCC[C@H]1N	none
CC1CC1C(=O)OCC(=O)Nc1ccc(N=Nc2ccccc2)cc1 (configuration not stated)	ERK EGF block 20µM
COc1ccc(C)cc1-n1c(=O)c2ccccc2c2ccccc2c1=O	none
Cc1cc(O)c2c(c1O)C(=O)C(O)=C(O)C2=O	none
CC(=O)C1=C(O)C=C2Oc3c(C(C)=O)c(O)c(C)c(O)c3C2(C)C1=O (configuration not stated)	none
Cn1cccc1/C=N/N1CCN(Cc2cccc3ccccc23)CC1	ERK EGF block 18µM
CNCCCCCCCCSc1nc(C(C)C)ccc1C(=O)c1cccs1	none
COc1ccc(N2CCC(CNC(=S)Nc3cc(C)ccc3C)C2)cc1 (configuration not stated)	ERK EGF block 14µM
COc1cccc(Nc2ncc3nc(CCc4ccccc4)c(=O)n(C4CC4)c3n2)c1	none
Cc1cc(N)c2ccccc2n1	none
Cc1ccc(CN2CCN(C(=O)c3ccco3)CC2)cc1	none
